S-ASM inh – Inhibitors of Secretory Acid Sphingomyelinase (S-ASM): qHTS; Sphingomyelin phosphodiesterase (Homo sapiens), P17405; placental ASM, HMU-PC fluorogenic substrate, 60 min; Potency, µM (titrated, usually from 57.5 µM), without a hit: at the top dose activity change, negative = inhibition, usual class: inhibitors; hit rate 0.006% among 340,000; further: potency means the concentration at half of the fitted maximal effect
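Steps: dispense placental human ASM, pin compound, wait 10 min at room temperature, add HMU-PC0 substrate at 9 uM final, incubate 60 min at 37 °C, add stop solution raising pH to 10, read fluorescence.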
hERG WT inh – qHTS for Inhibitors of KCHN2 3.1: Wildtype qHTS. hit rate 0.37% among 340,000. U2OS, BacMam KCNH2, thallium flux FluxOr; hits give low values. activity change, % at 1.84 µM;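 active means maximum activity change below -70%; inconclusive means maximum activity change between -70% and -50%; inactive means maximum activity change above -50%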; further: on the % scale 0 is the no-effect control and ±100 the full control effect
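U2OS cells transduced with wild-type KCNH2 virus are loaded with FluxOr dye for 45 min, and thallium flux is measured in kinetic reads before and after stimulation buffer. Rate constants are normalized to DMSO controls.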
IDH1 R132H inh – qHTS for Inhibitors of mutant isocitrate dehydrogenase 1 (IDH1): qHTS. IDH1-R132H enzyme, NADPH consumption, diaphorase/resazurin fluorescence. Potency, µM (doses to about 76.6 µM), for inactives: at the highest dose activity change, negative = inhibition, usual class: inhibitors. hit rate 0.093% among 390,000; further: potency means the concentration at half of the fitted maximal effect; on the % scale 0 is the no-effect control and ±100 the full control effect; nearly all actives have a fitted effect of over 65% in size
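IDH1-R132H (0.5 ug/mL) preincubated 30 min with compound, then NADPH (0.016 mM) and alpha-KG (2 mM) added; 80 min at RT, pH 7.5. Remaining NADPH coupled via diaphorase/resazurin to fluorescence (540/590 nm); concentration-response curves normalized to no-enzyme control.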
Anesthetic bind – qHTS Assay for Identification of Novel General Anesthetics | apoferritin/1-aminoanthracene competitive binding, fluorescence | Potency, µM (doses to about 77.5 µM), for the others: at the top dose activity change, negative = displacement, actives largely listed as inhibitors | hit rate 0.074% among 350,000; further: potency means the concentration at half of the fitted maximal effect; on the % scale 0 is the no-effect control and ±100 the full control effect; nearly all actives have a fitted effect of over 20% in size
Target sequence (P02791 2-175 limits assumed): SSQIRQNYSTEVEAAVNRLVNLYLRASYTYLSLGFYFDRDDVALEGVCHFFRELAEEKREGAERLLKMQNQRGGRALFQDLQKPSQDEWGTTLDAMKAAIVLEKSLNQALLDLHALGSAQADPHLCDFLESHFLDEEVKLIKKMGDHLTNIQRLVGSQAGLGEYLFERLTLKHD
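Apoferritin-based anesthetic binding model; compound displacement of fluorescent 1-AMA measured as endpoint fluorescence after 10 minutes at room temperature, scaled to free-ligand and complex controls.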
KCNH2 3.1 inh – qHTS for Inhibitors of KCHN2 3.1: Mutant qHTS; Potassium voltage-gated channel subfamily H member 2, brain isoform KCNH2 3.1 (human); U2OS KCNH2 3.1, thallium flux FluxOr; hits give low values; hit rate 0.95% among 340,000; activity change, % (tested at about 1.8 µM);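 active means maximum activity change below -70%; inconclusive means maximum activity change from -70% to -50%; inactive means maximum activity change above -50%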;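 further: thallium influx rate constant from kinetic fluorescence after stimulation buffer; on the % scale 0 is the no-effect control and ±100 the full control effect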
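Channel expression came from 3.1 mutant virus (1.77 x 10^8 /mL) applied to suspended U2OS cells for 4 h. Flux was tracked with FluxOr dye plus Red40 quencher, and kinetic rate constants normalized to controls.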
* = called active by the depositor; ? = inconclusive; . = not tested or not shown; [ ] = dose if it differs, or a comment. A selection: hits, their analogues and other compounds. The true share with any hit is near 1.2%. Unless noted, the call rests on the fitted dose curve; in most records, active means well fitted inhibition curve with a large enough effect; inconclusive means small, poorly fitted or top-dose-only effect; inactive means no such curve, though single readings can be large or run the other way.

SMILES	S-ASM inh	hERG WT inh	IDH1 R132H inh	Anesthetic bind	KCNH2 3.1 inh
Cc1cc(C)c2sc(N(CCCN(C)C)C(=O)c3ccc(Br)s3)nc2c1	-23.9%	-23.0	-6.0%	-20.2%	-82.4*
Nc1nc(CN2CCN(Cc3ccc4c(c3)OCO4)CC2)nc(Nc2ccccc2)n1	1.5%	-24.0	4.4%	-9.1%	-76.4*
CCN(CC)c1ccc(NC(=O)CN2CCN(CC(=O)Nc3ccc(OC)cc3)CC2)cc1	1.0%	5.5	1.1%	2.1%	-85.7*
CCc1ccc(CN2CCC(Oc3cc(C(=O)NC4CC4)ccc3OC)CC2)cc1	.	-108.2*	-1.2%	.	-97.3*
CSc1ccc(C(=O)C2CCCN(Cc3cccc4nccnc34)C2)cc1 (centres undefined)	3.0%	?	14.9%	-8.2%	-108.1*
O=C(CCCc1ccccc1)NC1CC(=O)N(c2ccc(Cl)cc2)C1 (centres undefined)	.	.	11.1%	-7.4%	.
CCOc1ccc(CN2CCN(Cc3cnc(-c4ccccc4)s3)CC2CCO)cc1 (centres undefined)	-1.4%	-96.0*	4.2%	?	-97.2*
COc1ccccc1CNC(=O)CCCn1c(=O)c2ccccc2n(Cc2ccc(F)cc2)c1=O	.	.	21.9%	-14.7%	.
CCC1Oc2ccc(C)cc2N(CC(=O)NCCc2ccccc2)C1=O (centres undefined)	.	.	-4.4%	-4.8%	.
COc1ccc(CN2CCCN(S(=O)(=O)c3ccc(Br)cc3)CC2)cc1	0.6%	-126.0*	-9.2%	3.7%	-101.6*
COc1ccc(CCNC(=O)C2CCCN(c3nc4c(C)cc(C)cc4s3)C2)cc1OC (centres undefined)	.	.	-21.0%	-6.0%	.
CC(NC(=O)CCc1ccccc1)c1ccc2c(c1)OCO2 (centres undefined)	4.3%	-142.4*	2.7%	-8.7%	-1.8
CCc1ccc(NC(=O)CN(c2ccc(Cl)cc2)S(=O)(=O)c2ccsc2C(=O)OC)cc1	.	.	-15.8%	-7.4%	.
COc1ccc(-c2cc(=O)oc3cc(OCC(=O)N4CCOCC4)ccc23)cc1	0.8%	11.5	0.5%	-12.8%	6.7
COc1ccc(C(C(=O)NC2CCCCC2)N(Cc2cccs2)C(=O)Cc2c[nH]c3ccccc23)cc1OC (centres undefined)	-3.6%	-12.7	-1.5%	6.5%	3.0
CCOC(=O)c1c(C)oc2nc(C)nc(N3CCN(c4cccc(C)c4C)CC3)c12	.	.	5.2%	-4.8%	.
CC[C@@H](C)[C@H](NC(=O)OCc1ccccc1)c1nnc([C@@H](NC(=O)OCc2ccccc2)[C@@H](C)CC)o1	-8.3%	4.5	13.1%	60.6%	-85.8*
CCC(C)(C)NC(=O)Cn1c(=O)oc2cc(S(=O)(=O)N3CC(C)CC(C)C3)ccc21 (centres undefined)	1.3%	3.1	-10.2%	1.6%	-30.9
Cc1ccc(/C=C2/SC(=S)N(CCCC(=O)Nc3cc([N+](=O)[O-])ccc3O)C2=O)cc1	-5.6%	9.7	-8.3%	-2.7%	-83.3*
COc1ccc(-n2nc(C(=O)NCC(=O)NCCCN3CCCCCC3)c3ccccc3c2=O)cc1Cl	8.6%	2.4	10.3%	-23.4%	-85.5*
Cc1ccc(S(=O)(=O)n2c3ccccc3c3nnc(C(=O)c4ccccc4)nc32)cc1	.	.	.	-1.7%[15.3 µM]	.
COc1ccc(-c2nnc3c4ccccc4c(C)nn23)cc1	-5.6%	-21.6	11.8%	-16.8%	12.7
O=C(CN1CCN(Cc2ccc(Cl)cc2)C1=O)NCCCN1CCN(c2ccc(F)cc2)CC1	-0.9%	-115.6*	-7.5%	-14.6%	-96.8*
COc1ccc(NC(=O)CN2CCN(CC(=O)Nc3ccccc3Cl)CC2)cc1	-2.0%	-21.4	2.3%	-10.6%	-85.5*
COc1ccc(NC(=O)c2cc3sccc3n2Cc2ccc(F)cc2)cc1OC	-16.9%	-249.1*	4.4%	-2.8%	-2.3
NS(=O)(=O)c1ccc(CCNC(=O)C2CCCN(S(=O)(=O)c3cccnc3)C2)cc1 (centres undefined)	1.8%	-8.2	-5.6%	-0.2%	1.7

Screens as filed in PubChem BioAssay.
